Test in all cases: Euclidean distance of Cell Painting phenotypic profile (signed KS, 77 features) to DMSO centroid (dimensionless distance); 5 or 10 uM (library dependent); higher = stronger phenotypic change vs DMSO (phenoactivity)
What all share (conditions): 48 h

The test system of one assay is 786-O. In a few lines:
(§1)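 Harmony extracted 77 features from 20X confocal images (9 fields/well) of stained cells, scoring each as a signed Kolmogorov-Smirnov statistic against same-plate vehicle wells. The cells, five cancer lines and a healthy fibroblast line, had received library compounds for 48 h at 10 or 5 uM depending on library, with 0.1% DMSO final. Phenoactivity is the Euclidean distance from each plate-position-corrected, correlation-weighted, top-dose replicate-averaged profile to the median vehicle profile.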

The next assay has as its system A549. An outline of the steps:
as §1

The test system of another assay is DU145. In a few lines:
as §1

The test system of another assay is FB. An outline of the steps: as §1
Another assay relates to HEPG2. An outline of the steps:
as §1

For another assay, the system named is OVCAR4. In a few lines:
as §1

Counter-ions that a name gives are not always drawn.

For the compound `C=C[C@@H]1C[C@]1(NC(=O)[C@@H]1C[C@@H](Oc2ncc(OC)c3ccc(Cl)cc23)CN1C(=O)[C@@H](NC(=O)OC(C)(C)C)C(C)(C)C)C(=O)NS(=O)(=O)C1CC1` [Asunaprevir], the Euclidean distance in the assay on 786-O was 1.27; with A549, 1.49; with DU145, 0.966; in the assay on FB it was 0.784; in the assay with HEPG2, 0.47; with OVCAR4, 1.08.
`CCCC(CCC)C(=O)O` [Valproic acid sodium salt (Sodium valproate)]: the Euclidean distance with 786-O was found to be 0.85; in the assay with A549, 0.706; in the assay on DU145, 0.534; in the assay on FB, 0.529; in the assay on HEPG2 it was 0.677; in the assay on OVCAR4, 0.959.
With `O=C(O)c1ccccc1OP(=O)(O)O` [Fosfosal], the Euclidean distance in the assay with 786-O amounted to 0.982; with A549, 0.849; in the assay on DU145, 0.86; in the assay with FB, 0.671; in the assay with HEPG2, 0.711; with OVCAR4, 1.11.
Turning to `CC(C)(O)c1cc(Nc2cc(Oc3cn(C4CC4)nc3C3CCOCC3)ccn2)ccn1`, the Euclidean distance came to 0.999 in the assay with 786-O; 0.879 in the assay on A549; 1.32 with DU145; 1.38 in the assay with FB; 1.09 with HEPG2; 1.36 with OVCAR4.
`CC(=O)OC1CC2CCC1(C)C2(C)C` (centres undefined) [Bornyl acetate]: the Euclidean distance in the assay with 786-O turned out to be 1.09; in the assay with A549, 0.894; in the assay on DU145 it was 1.24; with FB, 1.11; in the assay on HEPG2, 0.74; in the assay on OVCAR4 it was 1.29.
Consider `CC(C)Cc1ccc(C(C)C(=O)OCc2ccccn2)cc1` (centres undefined) [Ibuprofen piconol], for which the Euclidean distance worked out at 1.39 in the assay with 786-O; 0.595 in the assay on A549; 0.983 in the assay on DU145; 0.788 with FB; 0.518 in the assay with HEPG2; 1.2 in the assay on OVCAR4.
As for `COC(=O)C1=C(C)NC(C)=C(C(=O)OC(C)(C)CN(C)CCC(c2ccccc2)c2ccccc2)C1c1cccc([N+](=O)[O-])c1` (centres undefined) [Lercanidipine], the Euclidean distance was 1.59 in the assay on 786-O; 2.38 in the assay with A549; 1.1 in the assay with DU145; 1.31 in the assay on FB; 1.5 in the assay with HEPG2; 2.02 in the assay with OVCAR4.
For the compound `CS(=O)(=O)N1CCc2c(-c3cnc(N)nc3)nc(N3CCOCC3)nc21`, the Euclidean distance in the assay on 786-O stood at 1.32; in the assay with A549, 2.54; with DU145, 0.984; with FB it was 2.13; in the assay on HEPG2 it was 0.817; with OVCAR4, 2.01.
As to `CN(C)N(C)C(=O)[C@@]1(Cc2ccccc2)CCCN(C(=O)[C@@H](Cc2c[nH]c3ccccc23)NC(=O)C(C)(C)N)C1` [Anamorelin], the Euclidean distance is 1.33 in the assay on 786-O; 0.796 with A549; 0.841 with DU145; 1.59 in the assay on FB; 0.82 in the assay with HEPG2; 0.802 in the assay on OVCAR4.
Consider `COc1c(C)c(C(=O)c2ccc(N)c(C(=O)O)c2)n2ccccc12`, for which the Euclidean distance in the assay on 786-O was found to be 0.838; in the assay on A549 it was 1.03; with DU145, 0.919; in the assay with FB, 1.47; in the assay on HEPG2, 0.969; in the assay on OVCAR4, 1.32.
Take `CC(C)(OCc1nn(Cc2ccccc2)c2ccccc12)C(=O)O` [Bindarit]: the Euclidean distance in the assay with 786-O turned out to be 0.377; with A549 it was 0.614; in the assay with DU145, 0.791; in the assay on FB, 0.934; with HEPG2, 0.939; with OVCAR4, 0.825.
In the case of `Clc1ccc(C(Cn2ccnc2)OCc2c(Cl)cccc2Cl)c(Cl)c1` (centres undefined) [Isoconazole nitrate], the Euclidean distance was 1.02 with 786-O; 0.91 in the assay on A549; 1.26 in the assay with DU145; 0.868 in the assay with FB; 0.714 in the assay on HEPG2; 1.04 in the assay with OVCAR4.
On to `Cc1ccc(C(=O)Nc2ccc(Oc3cc4cnn(C)c4cc3-c3cn[nH]c3)c(F)c2)c(=O)n1-c1ccc(F)cc1`, for which the Euclidean distance is 1.83 with 786-O; 1.59 in the assay with A549; 1.22 with DU145; 3.01 with FB; 2.28 with HEPG2; 1.67 with OVCAR4.
Turning to `O=C1CC2(CCCC2)CC(=O)N1CCCCN1CCN(c2ncccn2)CC1` [Buspirone HCl], the Euclidean distance in the assay on 786-O was 0.547; in the assay with A549, 0.965; in the assay on DU145, 0.869; with FB, 0.994; in the assay on HEPG2 it was 0.61; with OVCAR4, 1.32.
`O=c1[nH]c(=O)n([C@H]2C[C@H](O)[C@@H](CO)O2)cc1F` [Floxuridine]: the Euclidean distance stood at 1.86 in the assay with 786-O; 3 with A549; 2.5 in the assay with DU145; 1.73 in the assay with FB; 2.61 in the assay with HEPG2; 2.71 in the assay with OVCAR4.
On to `C=CCc1ccc(O)c(-c2ccc(O)c(CC=C)c2)c1` [Honokiol], for which the Euclidean distance with 786-O was determined as 0.998; with A549, 0.732; with DU145 it was 1.22; with FB, 1.46; with HEPG2, 1.39; in the assay with OVCAR4, 1.18.
`CCN(CC)CCCC(C)Nc1c2ccc(Cl)cc2nc2ccc(OC)cc12` (centres undefined) [Quinacrine 2HCl]: the Euclidean distance in the assay on 786-O came to 3.59; with A549, 4.6; in the assay with DU145, 2.81; in the assay with FB it was 5.56; in the assay with HEPG2, 4.32; in the assay with OVCAR4, 3.92.
With `O=C(O)CCCc1ccccc1` [Sodium Phenylbutyrate], the Euclidean distance in the assay on 786-O turned out to be 0.697; with A549, 0.666; in the assay with DU145, 1.02; with FB, 0.829; with HEPG2 it was 0.249; in the assay with OVCAR4 it was 1.01.
For the compound `CC(=O)OCC(=O)[C@@]12OC(C)(C)O[C@@H]1C[C@H]1[C@@H]3C[C@H](F)C4=CC(=O)C=C[C@]4(C)[C@@]3(F)[C@@H](O)C[C@@]12C` [Fluocinonide], the Euclidean distance in the assay with 786-O came to 1.34; in the assay on A549, 2.13; with DU145, 2.47; with FB, 1.51; in the assay with HEPG2, 0.846; in the assay on OVCAR4, 1.99.
For the compound `CC(C(=O)O)c1ccc2c(c1)Cc1cccnc1O2` (centres undefined) [Pranoprofen], the Euclidean distance in the assay on 786-O came out at 1.12; in the assay with A549 it was 0.714; in the assay with DU145, 1.29; in the assay on FB, 1.04; in the assay on HEPG2, 0.599; in the assay with OVCAR4, 0.996.
For the compound `C[C@@H](O)[C@@H]1NC(=O)[C@H](CCCCN)NC(=O)[C@@H](Cc2c[nH]c3ccccc23)NC(=O)[C@H](Cc2ccccc2)NC(=O)[C@@H](NC(=O)[C@H](N)Cc2ccccc2)CSSC[C@@H](C(=O)N[C@H](CO)[C@@H](C)O)NC1=O` [Octreotide Acetate], the Euclidean distance with 786-O is 1.6; in the assay on A549, 1.39; with DU145, 1.08; in the assay with FB, 0.734; in the assay with HEPG2 it was 0.782; in the assay with OVCAR4, 1.45.
For the compound `O=C1c2c(O)cc(O)cc2OC(c2ccc(O)c(O)c2)C1O` (centres undefined) [Taxifolin (Dihydroquercetin)], the Euclidean distance was 1.12 in the assay with 786-O; 0.542 in the assay with A549; 1.09 in the assay on DU145; 1.25 in the assay with FB; 0.834 in the assay with HEPG2; 0.517 in the assay on OVCAR4.
On to `C=C1C(=O)O[C@H]2[C@H]1CC/C(C)=C/CC[C@@]1(C)O[C@@H]21` [(-)-Parthenolide], for which the Euclidean distance in the assay on 786-O came to 3.29; with A549, 1.26; in the assay with DU145, 3.27; in the assay with FB, 2.7; with HEPG2, 1.55; in the assay with OVCAR4, 1.16.
Take `O=C(c1cn(Cc2cncn2Cc2ccc(Br)cc2)cc1-c1cccc2ccccc12)N1CCOCC1`: the Euclidean distance was 2.26 with 786-O; 2.37 with A549; 1.56 in the assay on DU145; 2.75 in the assay on FB; 1.15 with HEPG2; 1.92 in the assay on OVCAR4.

Source of the values: the supplement of paper PMC10127200.
